Test results: PubChem BioAssay (NCI)
Values joined by “and” are separate entries in the source; they are usually repeats but may differ in a detail not shown here. Identical values can stand only once. The panel holds about 83,000 compounds, 20% with a hit somewhere; the sample as a whole holds those more often.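 Treatment: one concentration, 48 hours, 96-well format. Scoring: percent growth, with anything below 10 considered active.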 Active and inactive are the calls of the source.

Columns and labels:
Assay in all cases: NCI-60 one-dose screen, 48 h (100 = growth as untreated, 0 = no growth, -100 = all killed)
Settings in all cases: 10 µM unless noted
[1] = system: SK-MEL-2 melanoma
[2] = system: EKVX NSCLC
[3] = system: SN12C renal
[4] = system: UO-31 renal
[5] = system: TK-10 renal
[6] = system: ACHN renal
[7] = system: CAKI-1 renal
[8] = system: A498 renal
[9] = system: HL-60(TB) leukemia
[10] = system: CCRF-CEM leukemia
[11] = system: MOLT-4 leukemia
[12] = system: SR leukemia
[13] = system: RPMI-8226 leukemia
[14] = system: OVCAR-8 ovarian
[15] = system: OVCAR-5 ovarian
[16] = system: OVCAR-4 ovarian
[17] = system: SK-OV-3 ovarian
[18] = system: IGROV1 ovarian
[19] = system: OVCAR-3 ovarian
[20] = system: HS 578T breast

Compound | growth [1] | growth [2] | growth [3] | growth [4] | growth [5] | growth [6] | growth [7] | growth [8] | growth [9] | growth [10] | growth [11] | growth [12] | growth [13] | growth [14] | growth [15] | growth [16] | growth [17] | growth [18] | growth [19] | growth [20]
Oc1cc(N2CC2)c(O)cc1N1CC1 | -37.5% (active) | 58.4% (inactive) | 12.7% (inactive) | -36.6% (active) | -7.44% (active) | 2.38% (active) | -1.5% (active) | -75.2% (active) | 16.1% (inactive) | 24.7% (inactive) | 9.13% (active) | 21.6% (inactive) | 2.53% (active) | 11.2% (inactive) | 2.7% (active) | 18% (inactive) | 2.44% (active) | -38.3% (active) | -34.4% (active) | -17.4% (active)
CCN1C(=O)CC(=O)N(CC)C1=S | 97% (inactive) | 108% (inactive) | 99.3% (inactive) | 91.7% (inactive) | 105% (inactive) | 101% (inactive) | 76.8% (inactive) | 94.6% (inactive) | 68.7% (inactive) | 94.8% (inactive) | 109% (inactive) | 101% (inactive) | 104% (inactive) | 109% (inactive) | 85.7% (inactive) | 89.9% (inactive) | 99.7% (inactive) | 98.5% (inactive) | 112% (inactive) | 102% (inactive)
C[C@]12CC[C@H]3[C@@H](CC=C4c5nc(N)sc5CC[C@@]43C)[C@@H]1CC[C@@H]2O | 98% (inactive) | 101% (inactive) | 93.8% (inactive) | 96.3% (inactive) | 102% (inactive) | 106% (inactive) | 91.7% (inactive) | 86% (inactive) | 87.8% (inactive) | 91.2% (inactive) | 103% (inactive) | 91.6% (inactive) | 103% (inactive) | 99.5% (inactive) | 107% (inactive) | 95.7% (inactive) | 103% (inactive) | 114% (inactive) | 99.6% (inactive) | 105% (inactive)
Nc1ccc2c(c1)Cc1cc(N)ccc1-2 | 89.9% (inactive) | 61.2% (inactive) | 90.5% (inactive) | 62.6% (inactive) | 106% (inactive) | 97% (inactive) | 86.4% (inactive) | 84.9% (inactive) | 100% (inactive) | 60.1% (inactive) | 104% (inactive) | 95% (inactive) | 68.6% (inactive) | 99.7% (inactive) | 107% (inactive) | 95.5% (inactive) | 82.3% (inactive) | 83.2% (inactive) | 87.6% (inactive) | 84.4% (inactive)
C[C@]12CC[C@H]3[C@@H](CC=C4c5nc(-c6ccc(Br)cc6)sc5CC[C@@]43C)[C@@H]1CC[C@@H]2O | 101% (inactive) | 109% (inactive) | 91.4% (inactive) | 95.6% (inactive) | 110% (inactive) | 93.4% (inactive) | 85.4% (inactive) | 107% (inactive) | 94.3% (inactive) | 96.1% (inactive) | 89.2% (inactive) | 98.2% (inactive) | 54.6% (inactive) | 106% (inactive) | 90% (inactive) | 95.1% (inactive) | 95.1% (inactive) | 99.1% (inactive) | 103% (inactive) | –
CC[C@H](C)[C@H](NC(=O)[C@H]1CCCCN1C)C(=O)N(C)[C@H](C[C@@H](OC(C)=O)c1nc(C(=O)NC23C4C5C2C2C3C4C52C(=O)OC)cs1)C(C)C (stereo not given in full) | 39.7% (inactive) | 36.2% (inactive) | 32.5% (inactive) | 33.4% (inactive) | 36.7% (inactive) | 16.2% (inactive) | 28.9% (inactive) | 3.94% (active) | -32.8% (active) | 6.99% (active) | 8.38% (active) | 2.77% (active) | 29.2% (inactive) | 16.5% (inactive) | 55.7% (inactive) | 50.3% (inactive) | 34.4% (inactive) | 21.9% (inactive) | -7.47% (active) | 34.3% (inactive)
CN(C)[C@@H]1C(=O)C(C(N)=O)=C(O)[C@@]2(O)C(=O)C3=C(O)c4c(O)ccc(Cl)c4[C@@](C)(O)[C@H]3C[C@@H]12 | 81.6% (inactive) and 24.7% (inactive) | 111% (inactive) and 98.3% (inactive) | 93.7% (inactive) and 103% (inactive) | 55.1% (inactive) and 82.1% (inactive) | 86.9% (inactive) | 70.9% (inactive) and 94.4% (inactive) | 73.1% (inactive) and 99.6% (inactive) | 92.2% (inactive) and 110% (inactive) | 100% (inactive) | 94.1% (inactive) and 101% (inactive) | 99.5% (inactive) and 121% (inactive) | 87.9% (inactive) and 82.8% (inactive) | 87% (inactive) and 91.1% (inactive) | 98.7% (inactive) and 91.7% (inactive) | 92.1% (inactive) and 94.8% (inactive) | 98.3% (inactive) and 98.6% (inactive) | 90.3% (inactive) and 95.8% (inactive) | 78.7% (inactive) and 87.2% (inactive) | 112% (inactive) and 102% (inactive) | 94.7% (inactive) and 91.7% (inactive)
O=[N+]([O-])c1cc(Cl)c(Cl)c([N+](=O)[O-])c1Cl | 116% (inactive) | 122% (inactive) | 23.1% (inactive) | 5.47% (active) | 80.7% (inactive) | -30.1% (active) | -71.5% (active) | 108% (inactive) | 22.2% (inactive) | 15% (inactive) | 13.3% (inactive) | 11.2% (inactive) | 29.7% (inactive) | 38.9% (inactive) | 107% (inactive) | 29.3% (inactive) | 105% (inactive) | 28.9% (inactive) | 10% (inactive) | –
Cc1cc(Br)c([N+](=O)[O-])cc1[N+](=O)[O-] | 111% (inactive) | 103% (inactive) | 101% (inactive) | 114% (inactive) | 110% (inactive) | 106% (inactive) | 88.5% (inactive) | 97.9% (inactive) | 59.4% (inactive) | 60.5% (inactive) | 71.1% (inactive) | 40.4% (inactive) | 120% (inactive) | 94.9% (inactive) | 107% (inactive) | 113% (inactive) | 104% (inactive) | 110% (inactive) | 103% (inactive) | –
COc1cc2c(c(OC)c1OC)-c1ccc(O)cc1[C@@H](NC(C)=O)CC2 | 41.3% (inactive) | 44% (inactive) and 22.6% (inactive) | 29.1% (inactive) and 26.9% (inactive) | 25.5% (inactive) and 33.2% (inactive) | 11.1% (inactive) and 38.5% (inactive) | 24.8% (inactive) and 25.8% (inactive) | -5.9% (active) and 16.1% (inactive) | -12.9% (active) | -13.2% (active) and -32.3% (active) | 20.6% (inactive) and -8.81% (active) | 34.5% (inactive) and -8.23% (active) | 15.1% (inactive) and -4.87% (active) | 25% (inactive) and -17.7% (active) | 15.7% (inactive) and 11.1% (inactive) | 33.2% (inactive) and 41.1% (inactive) | 19.3% (inactive) | 8.01% (active) and 6.47% (active) | -24.2% (active) and 8.32% (active) | -39.1% (active) and -30.9% (active) | 50.4% (inactive) and 29.5% (inactive)
CNC(=O)Oc1ccc(Cl)cc1SSc1cc(Cl)ccc1OC(=O)NC | 77.5% (inactive) | 109% (inactive) | 70.9% (inactive) | 64.6% (inactive) | 123% (inactive) | 87.2% (inactive) | 97.1% (inactive) | 98% (inactive) | 61.3% (inactive) | 50.7% (inactive) | 52.9% (inactive) | 67.7% (inactive) | 48.1% (inactive) | 78.8% (inactive) | 121% (inactive) | 74.5% (inactive) | 104% (inactive) | 77.4% (inactive) | 54.7% (inactive) | –
CC[C@H](CC[C@@H](C)[C@H]1CC[C@H]2[C@@H]3CC[C@H]4C[C@]5(CC[C@]4(C)[C@H]3CC[C@]12C)OO[C@](C)(C(F)(F)F)O5)C(C)C | 101% (inactive) | 96.2% (inactive) | 81.2% (inactive) | 78.8% (inactive) | 109% (inactive) | 98.7% (inactive) | 81.7% (inactive) | 97.3% (inactive) | 106% (inactive) | 100% (inactive) | 95% (inactive) | 93.9% (inactive) | 98.3% (inactive) | 97% (inactive) | 74.3% (inactive) | 88.4% (inactive) | 89.9% (inactive) | 79.3% (inactive) | 93.2% (inactive) | 99.8% (inactive)
C=CC[PH+](c1ccccc1)c1ccccc1.C=CC[PH+](c1ccccc1)c1ccccc1.[Pt+2].[S-]c1ncccn1.[S-]c1ncccn1 | 75% (inactive) | 2.19% (active) | 40.3% (inactive) | -94.5% (active) | -3.54% (active) | -43.3% (active) | 5.27% (active) | 103% (inactive) | -5.51% (active) | 6.99% (active) | 7.91% (active) | 13.5% (inactive) | 0.618% (active) | 1.96% (active) | 14.3% (inactive) | 17.6% (inactive) | 96.3% (inactive) | – | -24.5% (active) | 61.6% (inactive)
